Holding throughout (design): scale not given: direction of the effect not stated beside the values
The target in test [1] is Protein translocase subunit SecA (Escherichia coli (strain K12)) (UniProt P10408). Briefly: Assay to Identify E. coli SecA ATPase Inhibitors. The format is functional. As to conditions: 30 µM.
The target of test [2] is T1, Ubiquitin-activating enzyme e1, putative (Leishmania donovani (strain BPK282A1)) (UniProt E9BSI1).
T1 sequence (whole entry): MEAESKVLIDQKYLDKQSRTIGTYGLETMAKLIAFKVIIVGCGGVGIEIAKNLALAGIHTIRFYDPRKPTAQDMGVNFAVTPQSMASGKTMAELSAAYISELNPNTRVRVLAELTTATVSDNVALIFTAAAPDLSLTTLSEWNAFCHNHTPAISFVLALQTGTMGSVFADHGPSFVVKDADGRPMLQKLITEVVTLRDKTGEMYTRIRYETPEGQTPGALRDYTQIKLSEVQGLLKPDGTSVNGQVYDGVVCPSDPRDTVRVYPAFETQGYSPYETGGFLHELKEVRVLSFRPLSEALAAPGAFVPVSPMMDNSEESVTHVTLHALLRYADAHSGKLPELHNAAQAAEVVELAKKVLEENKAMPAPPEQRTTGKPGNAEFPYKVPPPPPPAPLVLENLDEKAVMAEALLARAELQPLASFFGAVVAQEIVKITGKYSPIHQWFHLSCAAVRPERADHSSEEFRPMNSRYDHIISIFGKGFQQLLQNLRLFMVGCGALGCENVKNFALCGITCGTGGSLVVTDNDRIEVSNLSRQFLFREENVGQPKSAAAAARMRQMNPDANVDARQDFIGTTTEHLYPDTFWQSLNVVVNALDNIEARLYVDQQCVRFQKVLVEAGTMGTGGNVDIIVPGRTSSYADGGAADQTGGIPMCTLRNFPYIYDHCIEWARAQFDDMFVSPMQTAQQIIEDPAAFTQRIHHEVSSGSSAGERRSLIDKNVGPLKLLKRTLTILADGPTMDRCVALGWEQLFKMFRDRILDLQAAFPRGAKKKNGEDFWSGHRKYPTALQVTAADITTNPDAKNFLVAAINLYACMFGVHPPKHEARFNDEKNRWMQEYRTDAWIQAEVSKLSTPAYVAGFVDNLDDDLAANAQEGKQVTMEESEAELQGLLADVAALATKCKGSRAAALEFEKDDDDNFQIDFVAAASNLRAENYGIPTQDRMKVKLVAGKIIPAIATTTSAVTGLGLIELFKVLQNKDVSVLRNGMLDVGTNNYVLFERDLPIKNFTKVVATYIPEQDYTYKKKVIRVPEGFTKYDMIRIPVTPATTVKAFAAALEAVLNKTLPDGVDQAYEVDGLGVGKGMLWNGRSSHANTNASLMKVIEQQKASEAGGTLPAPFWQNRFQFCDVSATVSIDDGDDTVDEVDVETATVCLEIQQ
Briefly: Leishmania donovani Ubiquitin Activating Enzyme (LdE1). The format is functional. As to conditions: 30 µM.

Test [3] has as its target AMP-activated protein kinase, AMPK (Homo sapiens) (UniProt P54646+O43741+P54619+Q9UGJ0+Q9Y478+Q13131+Q9UGI9). As to the kind of experiment: AMP-dependent Kinase enzyme assay. An in vitro enzyme assay that detects ADP turnover that is directly proportional to AMPK activity. This uses naive AMPK that is activated during the assay with MK-8722. It counts as functional. As to conditions: 30 µM.

In test [4] the target is Sialic acid-binding Ig-like lectin 9 (Homo sapiens) (UniProt Q9Y336). Briefly: Hs-Siglec9 ALPHAscreen SOP 20170721. The following applies: 10 µM. Background: Alpha assays give light when donor and acceptor beads are brought close together.
The next test concerns Trypanosoma cruzi. Briefly: Trypanosoma cruzi phosphomannomutase and mannose-1-phosphate guanylyltransferase assay. It counts as functional. The following applies: 10 µM.
Test [5] addresses T2, Arginase-2, mitochondrial (Homo sapiens) (UniProt P78540).
T2 sequence (whole entry): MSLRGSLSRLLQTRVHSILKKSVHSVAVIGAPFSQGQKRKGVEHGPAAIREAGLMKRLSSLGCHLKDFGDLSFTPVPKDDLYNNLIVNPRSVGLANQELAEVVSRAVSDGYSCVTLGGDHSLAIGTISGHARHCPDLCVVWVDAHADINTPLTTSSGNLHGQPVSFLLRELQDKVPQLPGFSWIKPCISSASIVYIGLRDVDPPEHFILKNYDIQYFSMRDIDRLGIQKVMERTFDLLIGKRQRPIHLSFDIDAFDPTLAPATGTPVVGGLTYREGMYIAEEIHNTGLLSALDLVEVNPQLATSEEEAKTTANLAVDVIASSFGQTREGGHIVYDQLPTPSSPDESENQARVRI
Briefly: in vitro enzyme assay to detect the production of urea directly proportional to the activity of Arginase II. Note: in the data most compounds retested in dose-response had high values. The format is functional. The following applies: 33.3 µM.

Test [6] deals with T3, Proteasome subunit beta (Trypanosoma cruzi) (UniProt O96673).
T3 sequence (whole entry): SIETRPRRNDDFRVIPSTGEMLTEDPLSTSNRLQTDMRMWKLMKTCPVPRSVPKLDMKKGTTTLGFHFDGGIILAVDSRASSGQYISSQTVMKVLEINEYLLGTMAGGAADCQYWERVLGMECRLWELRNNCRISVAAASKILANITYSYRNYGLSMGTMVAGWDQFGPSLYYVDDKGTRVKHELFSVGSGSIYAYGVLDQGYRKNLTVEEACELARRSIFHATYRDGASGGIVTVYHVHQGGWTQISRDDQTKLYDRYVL
Briefly: Trypanosoma cruzi proteasome chymotrypsin-like activity (TcProtChymo) assay. Note: in the data most compounds retested in dose-response had high values. It counts as functional. As to conditions: 9.37 µM.

In a further test the test system is N/A. Briefly: Trypanosoma cruzi proteasome luciferase counter-screen. The format is functional. The following applies: 9.37 µM. (In general: A counterscreen serves to expose hits that act by an unwanted route or on another target.)
The species entered for a further test is Homo sapiens. Briefly: To identify inhibition of the IFN signalling (Jak-Stat) pathway via expression of an eGFP reporter gene under the control of an IFN-stimulated response element (ISRE) containing MxA promoter. It counts as functional. The following applies: 30 µM.
Test [7] concerns the target T4, Tyrosyl-tRNA synthetase, putative (Trypanosoma cruzi (strain CL Brener)) (UniProt Q4DSP6).
T4 sequence (whole entry): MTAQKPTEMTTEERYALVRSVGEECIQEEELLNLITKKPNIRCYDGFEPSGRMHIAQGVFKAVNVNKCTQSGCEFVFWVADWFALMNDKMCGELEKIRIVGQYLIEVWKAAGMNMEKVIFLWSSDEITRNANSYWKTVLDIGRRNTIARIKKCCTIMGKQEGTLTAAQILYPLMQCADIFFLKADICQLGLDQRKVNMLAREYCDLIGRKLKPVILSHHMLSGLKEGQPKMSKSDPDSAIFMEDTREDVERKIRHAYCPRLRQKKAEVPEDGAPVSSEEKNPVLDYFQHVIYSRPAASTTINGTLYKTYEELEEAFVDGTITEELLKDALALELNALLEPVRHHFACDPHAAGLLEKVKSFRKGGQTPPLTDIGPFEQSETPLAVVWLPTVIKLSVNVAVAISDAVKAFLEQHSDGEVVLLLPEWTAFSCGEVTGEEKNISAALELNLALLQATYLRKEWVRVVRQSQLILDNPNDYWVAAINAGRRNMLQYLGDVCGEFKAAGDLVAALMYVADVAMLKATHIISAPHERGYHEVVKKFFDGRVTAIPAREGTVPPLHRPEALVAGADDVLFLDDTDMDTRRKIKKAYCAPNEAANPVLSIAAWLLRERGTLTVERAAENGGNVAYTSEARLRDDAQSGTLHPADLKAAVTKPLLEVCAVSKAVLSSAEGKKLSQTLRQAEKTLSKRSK
As to the kind of experiment: Trypanosoma cruzi tyrosyl tRNA synthetase (TcYRS) _High Tyrosine SOP. Note: in the data most compounds retested in dose-response had high values. The format is functional. The following applies: 30 µM.

Test [8] concerns the target T4, Tyrosyl-tRNA synthetase, putative (Trypanosoma cruzi (strain CL Brener)). Briefly: Trypanosoma cruzi tyrosyl tRNA synthetase (TcYRS) SOP. The format is functional. The following applies: 30 µM.
Test [9] addresses Chromo domain-containing protein 1 (Saccharomyces cerevisiae (strain ATCC 204508 / S288c) (Baker's yeast)) (UniProt P32657). Briefly: ScCHD-1 Enzyme Inhibition Assay. Note: in the data most compounds retested in dose-response had high values. It counts as functional. As to conditions: 30 µM.

Values joined by “and” are separate entries in the source; they are usually repeats but may differ in a detail not shown here. Equal values may be shown once. For some assays here: Measured potencies and affinities stand elsewhere.

Protein translocase subunit SecA (Escherichia coli (strain K12)), sequence (P10408 whole entry): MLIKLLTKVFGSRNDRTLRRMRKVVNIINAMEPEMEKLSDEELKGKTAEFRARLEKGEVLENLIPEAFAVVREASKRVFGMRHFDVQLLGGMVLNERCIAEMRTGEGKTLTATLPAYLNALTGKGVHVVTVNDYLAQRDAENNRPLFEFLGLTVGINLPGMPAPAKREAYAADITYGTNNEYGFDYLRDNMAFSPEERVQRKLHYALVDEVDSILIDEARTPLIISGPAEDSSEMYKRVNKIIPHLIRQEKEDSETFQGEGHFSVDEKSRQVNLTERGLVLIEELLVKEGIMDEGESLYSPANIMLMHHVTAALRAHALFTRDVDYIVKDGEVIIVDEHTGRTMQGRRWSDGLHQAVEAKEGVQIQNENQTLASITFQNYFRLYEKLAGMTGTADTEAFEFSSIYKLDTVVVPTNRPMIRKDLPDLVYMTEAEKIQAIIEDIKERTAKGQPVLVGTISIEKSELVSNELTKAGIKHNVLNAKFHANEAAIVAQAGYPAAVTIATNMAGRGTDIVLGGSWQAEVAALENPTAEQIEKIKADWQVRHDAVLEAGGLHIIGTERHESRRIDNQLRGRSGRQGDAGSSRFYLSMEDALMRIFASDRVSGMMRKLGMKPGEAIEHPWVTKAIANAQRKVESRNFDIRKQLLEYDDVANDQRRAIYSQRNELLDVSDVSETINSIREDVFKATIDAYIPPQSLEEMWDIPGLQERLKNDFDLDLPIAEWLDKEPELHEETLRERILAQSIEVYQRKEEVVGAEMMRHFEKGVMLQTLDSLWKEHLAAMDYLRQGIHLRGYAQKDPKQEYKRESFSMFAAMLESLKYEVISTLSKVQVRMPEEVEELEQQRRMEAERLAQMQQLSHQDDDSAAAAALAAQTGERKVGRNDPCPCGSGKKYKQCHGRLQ
Sialic acid-binding Ig-like lectin 9 (Homo sapiens), sequence (Q9Y336 whole entry): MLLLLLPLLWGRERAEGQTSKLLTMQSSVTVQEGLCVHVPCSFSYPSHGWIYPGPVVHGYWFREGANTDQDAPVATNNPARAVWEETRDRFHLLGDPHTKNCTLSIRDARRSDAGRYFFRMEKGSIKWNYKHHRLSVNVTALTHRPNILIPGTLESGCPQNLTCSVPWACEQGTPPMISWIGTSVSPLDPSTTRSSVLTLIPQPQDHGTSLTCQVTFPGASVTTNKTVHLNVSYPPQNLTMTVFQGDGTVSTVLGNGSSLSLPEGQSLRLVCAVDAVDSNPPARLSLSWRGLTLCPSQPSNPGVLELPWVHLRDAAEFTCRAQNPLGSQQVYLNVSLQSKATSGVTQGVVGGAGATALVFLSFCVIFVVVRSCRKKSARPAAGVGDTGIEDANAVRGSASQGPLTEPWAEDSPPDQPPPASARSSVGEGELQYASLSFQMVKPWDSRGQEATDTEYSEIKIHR
Chromo domain-containing protein 1 (Saccharomyces cerevisiae (strain ATCC 204508 / S288c) (Baker's yeast)), sequence (P32657 whole entry, the tested form may be a part): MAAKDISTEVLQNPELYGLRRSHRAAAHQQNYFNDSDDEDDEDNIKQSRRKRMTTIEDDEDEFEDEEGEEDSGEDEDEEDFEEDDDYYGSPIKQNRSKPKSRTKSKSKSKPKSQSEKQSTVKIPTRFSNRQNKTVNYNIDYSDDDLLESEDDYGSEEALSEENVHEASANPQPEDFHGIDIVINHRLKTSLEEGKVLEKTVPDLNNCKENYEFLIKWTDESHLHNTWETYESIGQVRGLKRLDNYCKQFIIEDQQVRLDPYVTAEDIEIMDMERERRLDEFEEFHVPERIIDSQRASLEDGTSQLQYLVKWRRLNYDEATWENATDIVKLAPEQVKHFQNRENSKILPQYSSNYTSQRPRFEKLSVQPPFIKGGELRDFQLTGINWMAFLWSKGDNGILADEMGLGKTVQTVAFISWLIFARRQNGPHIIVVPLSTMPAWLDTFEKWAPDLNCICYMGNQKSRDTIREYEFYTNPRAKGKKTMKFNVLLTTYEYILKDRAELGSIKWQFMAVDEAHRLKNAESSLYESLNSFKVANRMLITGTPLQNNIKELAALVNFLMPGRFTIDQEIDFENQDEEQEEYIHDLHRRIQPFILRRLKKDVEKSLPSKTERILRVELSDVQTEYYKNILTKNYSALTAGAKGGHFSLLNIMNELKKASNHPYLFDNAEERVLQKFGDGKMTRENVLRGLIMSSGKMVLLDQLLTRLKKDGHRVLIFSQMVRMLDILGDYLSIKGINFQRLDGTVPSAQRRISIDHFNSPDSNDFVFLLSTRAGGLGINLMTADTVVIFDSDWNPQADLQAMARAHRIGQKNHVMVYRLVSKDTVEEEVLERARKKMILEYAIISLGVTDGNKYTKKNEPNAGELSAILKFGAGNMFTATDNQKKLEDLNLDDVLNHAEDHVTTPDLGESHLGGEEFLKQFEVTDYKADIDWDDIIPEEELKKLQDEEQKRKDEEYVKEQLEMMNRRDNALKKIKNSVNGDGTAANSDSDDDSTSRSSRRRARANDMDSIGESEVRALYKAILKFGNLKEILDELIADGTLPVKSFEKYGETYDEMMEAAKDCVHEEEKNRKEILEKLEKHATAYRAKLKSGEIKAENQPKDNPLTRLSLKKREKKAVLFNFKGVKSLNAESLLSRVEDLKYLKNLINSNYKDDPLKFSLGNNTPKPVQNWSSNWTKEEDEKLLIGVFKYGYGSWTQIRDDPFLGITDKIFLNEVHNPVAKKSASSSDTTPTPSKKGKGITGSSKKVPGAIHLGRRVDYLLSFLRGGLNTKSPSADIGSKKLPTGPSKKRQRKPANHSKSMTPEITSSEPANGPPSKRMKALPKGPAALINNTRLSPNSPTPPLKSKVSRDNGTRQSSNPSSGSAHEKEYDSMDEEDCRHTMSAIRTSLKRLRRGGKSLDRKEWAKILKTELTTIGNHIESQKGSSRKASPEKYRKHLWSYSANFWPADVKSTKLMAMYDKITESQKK

For `Cc1cnn(CC2CCCN2CC(=O)N(C)Cc2ccc(C)o2)c1` (stereo not given), the Percent Effect in [1] was -0.338%; in test [2], 0%; in test [3] it was -4.82%; in test [4], 2.25%; in the test on Trypanosoma cruzi it was 5.21%; in test [5], 0.476%. In addition, the Percent Effect in [6] was 34.4% and 30.7% and 30.2%; in the test on N/A, 12.9% and 15.3%; in the test filed under Homo sapiens, -9.55%; in test [7], 5.82%; in test [8], 7.32%; in test [9], -2.6%.

`CC(C)C1CN(c2ncccn2)CCC(=O)N1Cc1ccc(F)cc1` (stereo not given): the Percent Effect in test [1] was -4.22%; in [2], 6.94%; in [3], -1.8%; in test [4], -3.12%; in the test with Trypanosoma cruzi, -0.291%; in [5], 4.86%. Further, the Percent Effect is 7.54% in test [6]; 8.83% in the test listed under Homo sapiens; 7.37% in [7]; 12.8% in [8]; -3.01% in test [9].

Take `Cc1ccc(NC(=O)NC(C)C(=O)N2CCS(=O)(=O)CC2)cc1` (stereo not given): the Percent Effect in [1] was -3.85%; in test [2], 5.41%; in test [3] it was 2.74%; in test [4] it was 5.55%; with Trypanosoma cruzi, -1.74%; in test [5] it was -11.9%. The Percent Effect in test [6] is 12.4%; in the test listed under Homo sapiens, 11.4%; in [7], -0.529%; in test [8] it was 12.2%; in test [9], -2.08%.

With `NC(=O)c1nc(COc2ccc3c(c2)OCO3)no1`, the Percent Effect is 2.5% in [1]; 9.33% in test [2]; 10% in test [3]; 1.5% in test [4]; -8.84% with Trypanosoma cruzi; -7.22% in test [5]. The Percent Effect in test [6] was 45% and 40.2% and 44%; in the test with N/A it was 21.3% and 24%; in the test filed under Homo sapiens, 3.46%; in test [7], 2.12%; in [8], 10.3%; in test [9], -8.03%.

For the compound `CC(C)c1cc2c(O)nc(CSCC(=O)O)nc2s1`, the Percent Effect in test [1] was -4.64%; in [2] it was 6.67%; in test [3], 7.73%; in test [4], 3.74%; in the test on Trypanosoma cruzi, 3.93%; in [5] it was -2.99%. The Percent Effect in test [6] is 70.5% and 64.5% and 63.5%; in the test with N/A, 32% and 29.1%; in the test listed under Homo sapiens it was 1.31%; in test [7], 4.23%; in test [8] it was 10.3%; in test [9], -9.79%.

Take `O=C(NCCNc1ncccn1)c1ccc(-c2ccco2)[nH]c1=O`: the Percent Effect in test [1] is -5.27%; in test [2], 27%; in test [3], -6.43%; in [4], 9.97%; in the test on Trypanosoma cruzi, 1.23%; in [5], -11.6%. In addition, the Percent Effect in test [6] was 15.9%; in the test listed under Homo sapiens it was 6.48%; in test [7], 8.37%; in test [8], 23.5%; in test [9], -11.4%.

Consider `Cc1nn(C)c2c(N3CCN(C(=O)c4ccccc4)CC3)ncnc12`, for which the Percent Effect in [1] was 1.93%; in test [2] it was 9.33%; in [3] it was 2.69%; in test [4] it was -1.85%; in the test on Trypanosoma cruzi, -6.68%; in [5], -10.4%. Besides, the Percent Effect is 12% in test [6]; 12.3% in the test listed under Homo sapiens; 8.47% in [7]; 12.8% in [8]; -10.3% in test [9].

Turning to `Cc1ccc(S(=O)(=O)N2CCc3nc(C4CCNCC4)ncc3C2)cc1`, the Percent Effect in test [1] is -3.69%; in test [2], 9.46%; in [3], -15.7%; in test [4], 1.15%; with Trypanosoma cruzi, 2.77%; in [5], -4.41%. Besides, the Percent Effect in test [6] was 21.6% and 22.5% and 38.9%; in the test on N/A it was 8.48% and 9.51%; in the test listed under Homo sapiens it was 9.56%; in test [7] it was 17.2%; in [8] it was 24.7%; in test [9] it was -21.4%.

For `COc1cccc(N2CCN(C(=O)C(O)c3cccc(Cl)c3)CC2=O)c1` (stereo not given), the Percent Effect was 0.76% in test [1]; 10.8% in test [2]; -5.94% in [3]; -2.7% in test [4]; -3.48% in the test on Trypanosoma cruzi; -1.91% in test [5]. The Percent Effect in test [6] is 11.2%; in the test filed under Homo sapiens, 22.3%; in test [7], 4.76%; in test [8], 0%; in [9], -1.09%.

On to `Cc1ccc2c(ccn2CCC(=O)NC[C@@H]2CCCN3CCCC[C@H]23)c1`, for which the Percent Effect in [1] was -5.55%; in test [2], 12%; in test [3], -3.71%; in test [4], 5.07%; in the test on Trypanosoma cruzi, 4.71%; in test [5], -6.87%. Further, the Percent Effect is 14.1% in test [6]; -2.77% in the test listed under Homo sapiens; 3.17% in test [7]; 10.3% in test [8]; -4.06% in test [9].

As for `Cc1cnc2n(c1=O)CC(C(=O)Nc1cccc3cccnc13)CS2` (stereo not given), the Percent Effect in [1] was -3.5%; in test [2] it was -2.74%; in [3], -76.9%; in test [4], -1.76%; in the test with Trypanosoma cruzi it was 5.88%; in [5], 0.455%. In addition, the Percent Effect is 8.87% in test [6]; 5.24% in the test filed under Homo sapiens; 1.07% in [7]; 0% in [8]; -2.86% in [9].

Values taken from ChEMBL document CHEMBL3988442, “University of Dundee, Small-Polar-MMV Screening Library” (2021).
